According to PubChem BioAssay (NCATS):
Results filed as inconclusive are left out. Calls of active or inactive are those of the source. Calls come from the whole dose curve; as a rule, active = well fitted curve in the direction sought with a large enough effect; inconclusive = small, poorly fitted or top-dose-only effect, or another doubt; inactive = no such curve, though single readings can be large; an effect the other way counts as inactive or inconclusive.

Assays:
[1] = qHTS of pediatric cancer cell lines to identify multiple opportunities for drug repurposing: Primary screen for TC32 cells (AID 1347089); note: nearly all actives have a fitted effect of over 60% in size; note: potency is the fitted concentration of half-maximal effect
In short: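 Measured quantity: luminescence from CellTiter-Glo, reflecting metabolically active TC32 cells following 48 h of compound. Curves came straight from multi-point titrations, with 8 or 11 points in primary and 11 in confirmatory screening.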

[2] = qHTS of pediatric cancer cell lines to identify multiple opportunities for drug repurposing: Primary screen for DAOY cells (AID 1347090); note: nearly all actives have a fitted effect of over 55% in size; note: potency is the fitted concentration of half-maximal effect
In short: (§1)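 Viability measured as metabolically active cells via CellTiter-Glo luminescence following 48 hours of compound exposure, 11-point dilutions in confirmatory testing. 500-1,000 cells/well plated 5 hours before dosing; controls were DMSO and 2.3 µM bortezomib.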

[3] = qHTS of pediatric cancer cell lines to identify multiple opportunities for drug repurposing: Primary screen for SJ-GBM2 cells (AID 1347091); note: potency is the fitted concentration of half-maximal effect
In short: as §1

[4] = qHTS of pediatric cancer cell lines to identify multiple opportunities for drug repurposing: Primary screen for A673 cells (AID 1347092); note: nearly all actives have a fitted effect of over 45% in size; note: potency is the fitted concentration of half-maximal effect
In short: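 Cells are plated, rested 5 h, dosed by pintool, incubated 48 h, then lysed with CellTiter-Glo and read by luminescence. DMSO is the neutral control; bortezomib at 2.3 uM final is the positive control.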

[5] = qHTS of pediatric cancer cell lines to identify multiple opportunities for drug repurposing: Primary screen for SK-N-MC cells (AID 1347093); note: potency is the fitted concentration of half-maximal effect
In short: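 Metabolically active cells were quantified by ATP-dependent luminescence (CellTiter-Glo, 15 min at room temperature) following 48 h treatment. Cells had been plated at 500-1,000 per well and settled for 5 h beforehand.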

[6] = qHTS of pediatric cancer cell lines to identify multiple opportunities for drug repurposing: Primary screen for BT-37 cells (AID 1347094); note: potency is the fitted concentration of half-maximal effect
In short: (§2)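 Readout: CellTiter-Glo luminescence, 48 h treatment. Controls DMSO (neutral) and bortezomib 2.3 µM final (positive). Potency and efficacy taken from primary-screen concentration-response curves.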

[7] = qHTS of pediatric cancer cell lines to identify multiple opportunities for drug repurposing: Primary screen for NB-EBc1 cells (AID 1347095); note: potency is the fitted concentration of half-maximal effect
In short: as §2

[8] = qHTS of pediatric cancer cell lines to identify multiple opportunities for drug repurposing: Primary screen for U-2 OS cells (AID 1347096); note: nearly all actives have a fitted effect of over 50% in size
In short: (§3)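 Viability after 48 h compound treatment at 37C, 500-1,000 cells/well, read as ATP luminescence with CellTiter-Glo. Primary screens used 11-point (MIPE, 0.78 nM-46 µM) or 8-point (NPC, 0.59 nM-46 µM) final concentrations; follow-up screens used 11-point dilutions.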

[9] = qHTS of pediatric cancer cell lines to identify multiple opportunities for drug repurposing: Primary screen for Saos-2 cells (AID 1347097); note: nearly all actives have a fitted effect of over 40% in size; note: potency is the fitted concentration of half-maximal effect
In short: as §2

[10] = qHTS of pediatric cancer cell lines to identify multiple opportunities for drug repurposing: Primary screen for NB1643 cells (AID 1347099); note: nearly all actives have a fitted effect of over 50% in size; note: potency is the fitted concentration of half-maximal effect
In short: as §2

[11] = qHTS of pediatric cancer cell lines to identify multiple opportunities for drug repurposing: Primary screen for LAN-5 cells (AID 1347100); note: potency is the fitted concentration of half-maximal effect
In short: as §3

[12] = qHTS of pediatric cancer cell lines to identify multiple opportunities for drug repurposing: Primary screen for BT-12 cells (AID 1347101); note: nearly all actives have a fitted effect of over 25% in size; note: potency is the fitted concentration of half-maximal effect
In short: (§4)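 Cells (500-1,000/well) rested 5 h, then received compounds for 48 h; metabolically active cells were measured by CellTiter-Glo luminescence. Final concentrations spanned up to 46 µM (MIPE, 11-point) or 0.59 nM-46 µM (NPC, 8-point) in primary screens, 11-point in follow-ups.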

[13] = qHTS of pediatric cancer cell lines to identify multiple opportunities for drug repurposing: Primary screen for Rh18 cells (AID 1347102); note: nearly all actives have a fitted effect of over 65% in size
In short: as §3

[14] = qHTS of pediatric cancer cell lines to identify multiple opportunities for drug repurposing: Primary screen for OHS-50 cells (AID 1347103); note: nearly all actives have a fitted effect of over 40% in size; note: potency is the fitted concentration of half-maximal effect
In short: as §4

[15] = qHTS of pediatric cancer cell lines to identify multiple opportunities for drug repurposing: Primary screen for RD cells (AID 1347104); note: nearly all actives have a fitted effect of over 55% in size; note: potency is the fitted concentration of half-maximal effect
In short: as §2

[16] = qHTS of pediatric cancer cell lines to identify multiple opportunities for drug repurposing: Primary screen for SK-N-SH cells (AID 1347098); note: nearly all actives have a fitted effect of over 65% in size; note: potency is the fitted concentration of half-maximal effect
In short: as §4

Measured: Potency

CCCCS(=O)(=O)N[C@@H](Cc1ccc(OCCCCC2CCNCC2)cc1)C(=O)O
not listed: [16]
inactive: all other assays above

O=S1(=O)c2cccc3cccc(c23)N1CCCN1CCN(c2ccc(F)cc2)CC1
not listed: [5] | [11] | [13] | [14] | [16]
inactive: all other assays above

CCN1CCC[C@H]1CNC(=O)c1c(OC)ccc(Br)c1OC
not listed: [10] | [13]
inactive: all other assays above

NC[C@H]1O[C@H](O[C@H]2[C@H](O)[C@@H](O[C@H]3O[C@H](CO)[C@@H](O)[C@H](N)[C@H]3O)[C@H](N)C[C@@H]2N)[C@H](N)[C@@H](O)[C@@H]1O
not listed: [16]
inactive: all other assays above

CC(C)(C(=O)c1cccnc1)c1cccnc1
not listed: [9] | [10]
inactive: all other assays above

C[C@]12C=CC(=O)C=C1CC[C@@H]1[C@@H]2[C@@H](O)C[C@@]2(C)[C@H]1CC[C@]2(O)C(=O)CO
not listed: [9] | [15]
inactive: all other assays above

OC[C@H]1O[C@@H](n2cnc3c(=S)nc[nH]c32)[C@H](O)[C@@H]1O
inactive: [13] | [15]
active: [1] 1670 nM | [2] 422 nM | [3] 3760 nM | [4] 266 nM | [5] 18800 nM | [6] 389 nM | [7] 1330 nM | [9] 15000 nM | [10] 750 nM | [11] 2110 nM | [12] 9780 nM | [14] 550 nM

OC[C@@H](O)[C@@H](O[C@@H]1O[C@H](CO)[C@H](O)[C@H](O)[C@H]1O)[C@H](O)[C@@H](O)CO
not listed: [5]
inactive: all other assays above

Nc1ccn([C@@H]2O[C@H](CO)[C@@H](O)C2(F)F)c(=O)n1
inactive: [8] | [13] | [15]
active: [1] 11.8 nM | [2] 2660 nM | [3] 473 nM | [4] 4.2 nM | [5] 106 nM | [6] 4.9 nM | [7] 1190 nM | [10] 42.2 nM | [11] 75 nM | [14] 11000 nM

COc1cc(C=C2CCC/C(=C\c3ccc(O)c(OC)c3)C2=O)ccc1O
active: [1] 938 nM | [2] 21100 nM | [3] 23700 nM | [4] 266 nM | [5] 335 nM | [6] 27600 nM | [9] 23700 nM | [16] 15400 nM | [11] 7500 nM | [12] 11000 nM | [14] 19500 nM | [15] 10600 nM

CC(=O)OCC(=O)[C@@]12N=C(C)O[C@@H]1C[C@H]1[C@@H]3CCC4=CC(=O)C=C[C@]4(C)[C@H]3[C@@H](O)C[C@@]12C
not listed: [4] | [13] | [15]
inactive: all other assays above

CC1(C)O[C@@H]2C[C@H]3[C@@H]4C[C@H](F)C5=CC(=O)C=C[C@]5(C)[C@H]4[C@@H](O)C[C@]3(C)[C@]2(C(=O)CO)O1
not listed: [4] | [9] | [16]
inactive: all other assays above

NCCc1ccn[nH]1
not listed: [4]
inactive: all other assays above

C[C@@H](CN(C)C)CN1c2ccccc2Sc2ccccc21
inactive: [1] | [2] | [3] | [5] | [7] | [8] | [10] | [11]
active: [14] 21900 nM

CCCCC1=NC2(CCCC2)C(=O)N1Cc1ccc(-c2ccccc2-c2nn[nH]n2)cc1
not listed: [4]
inactive: all other assays above

O=C(COc1ccc(Cl)cc1)N1CCN(Cc2ccc3c(c2)OCO3)CC1
not listed: [4] | [7] | [12] | [14] | [15]
inactive: all other assays above

CC(=O)Oc1ccc(C(c2ccc(OC(C)=O)cc2)c2ccccn2)cc1
not listed: [5] | [8] | [10] | [14]
inactive: all other assays above

CCCCCCCCCCCCCCCCOP(=O)([O-])OCC[N+](C)(C)C
active: [3] 8410 nM | [5] 6680 nM | [16] 13700 nM
inactive: [1] | [2] | [6] | [8] | [9] | [12] | [13]

CC[C@@H](CO)NCCN[C@@H](CC)CO
not listed: [4] | [13] | [15]
inactive: all other assays above

CN1CCC[C@@H]1c1cccnc1
not listed: [4] | [15]
inactive: all other assays above

Cc1ccnc(NS(=O)(=O)c2ccc(N)cc2)n1
not listed: [4]
inactive: all other assays above

COc1cc(/C=C/C(=O)O[C@H]2CC[C@]34C[C@]35CC[C@]3(C)[C@@H]([C@H](C)CCC=C(C)C)CC[C@@]3(C)[C@@H]5CC[C@H]4C2(C)C)ccc1O
not listed: [4] | [14]
inactive: all other assays above
